Assay outcomes: PubChem, several laboratories
Mcl1 Noxa PPI – Mcl-1/Noxa interaction inhibition; inhibition, % at 21.7 µM; Q07820; TR-FRET Mcl-1/Noxa peptide binding, 2 h; 1.5% of 220,000 active;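 active = compounds that cut the protein-peptide binding signal by more than 50% relative to plate controls in a single-dose test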;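 note: His-tagged Mcl-1 with rhodamine Noxa BH3 peptide and terbium anti-His antibody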
Target sequence (Q07820 whole entry, looked up): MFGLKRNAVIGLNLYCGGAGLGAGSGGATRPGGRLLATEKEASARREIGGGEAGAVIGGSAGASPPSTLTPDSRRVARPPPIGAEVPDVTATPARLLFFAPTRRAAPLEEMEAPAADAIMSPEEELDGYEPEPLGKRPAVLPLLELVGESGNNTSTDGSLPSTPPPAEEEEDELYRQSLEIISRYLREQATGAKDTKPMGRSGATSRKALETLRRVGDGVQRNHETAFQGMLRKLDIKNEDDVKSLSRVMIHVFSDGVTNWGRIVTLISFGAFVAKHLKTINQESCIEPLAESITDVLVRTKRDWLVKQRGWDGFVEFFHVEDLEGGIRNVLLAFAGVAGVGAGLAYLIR
Mcl-1 Bim block – human Bim-Mcl-1 interaction inhibition; Bead-based flow cytometry, Bim peptide-Mcl-1 binding; inhibition, % at 10 µM; 0.1% of 190,000 active; AID 1009; in the data active = inhibition above about 40%
Mcl1-Bid inh – disrupts binding of human Mcl-1 to Bid peptide | Q07820 | TR-FRET Mcl-1/Bid-Dy647 peptide binding, 1536-well | inhibition, % at 21.7 µM | 0.97% of 220,000 active | AID 1021;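 active = compounds that cut the binding signal by more than half at the single screening dose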;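 note: His-tagged Mcl-1 with europium anti-His antibody binding Bid BH3 peptide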
Bcl-xL primary – blocks human Bcl-xL binding to Bim BH3 peptide; Q07817; GST-Bcl-xL / FITC-Bim BH3 peptide fluorescence polarization; 0.7% of 320,000 active; AID 2129; inhibition, % at 10.9 µM;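 active = inhibition above the mean of all tested compounds plus 3 SD, cutoff set per campaign, cut at about 30% in these data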;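 note: inhibitors lower millipolarization by displacing the labeled peptide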
Target sequence (Q07817 whole entry, looked up): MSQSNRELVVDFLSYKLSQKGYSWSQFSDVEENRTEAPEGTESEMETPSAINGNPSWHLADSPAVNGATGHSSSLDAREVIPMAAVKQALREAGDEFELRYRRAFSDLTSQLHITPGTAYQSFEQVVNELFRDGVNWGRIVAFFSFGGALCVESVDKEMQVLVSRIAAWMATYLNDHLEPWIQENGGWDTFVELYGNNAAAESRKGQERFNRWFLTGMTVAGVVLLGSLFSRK
MCL1 BIM primary – disrupts human MCL1 binding to BIM-BH3 peptide | 0.68% of 320,000 active | inhibition, % at 10.9 µM | GST-MCL1 / FITC-Bim-BH3 fluorescence polarization | Q07820 | AID 2057;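 active = inhibition above the mean inhibition of all tested compounds plus 3 SD, set per campaign, cut at about 40% in these data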;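 note: higher means more loss of mP so more displacement of Bim peptide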
GLD-1 TGE inh – GLD-1-TGE RNA interaction inhibition (C. elegans); purified GLD-1 + fluorescein TGE RNA, fluorescence polarization; inhibition, % at 5.96 µM; 0.44% of 320,000 active; AID 2280;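 active = percent inhibition above a per-plate cutoff, the plate mean of test compounds plus 3 SD, cut at about 30% in these data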
A number is an active result; i = inactive; nt = not tested or not shown. In the library only some 2.3% were active in any assay of this set; here they are far more common.

SMILES	Mcl1 Noxa PPI	Mcl-1 Bim block	Mcl1-Bid inh	Bcl-xL primary	MCL1 BIM primary	GLD-1 TGE inh
Cc1ccc(S(=O)(=O)N2CCN(C(=O)n3ccnc3)CC2)cc1	nt	nt	nt	i	i	i
CC(C)c1ccc(OC(=O)c2ccc3c(=O)n4c(nc3c2)CCC4)cc1	nt	nt	nt	i	i	i
O=C(Nc1ccccc1)N1CCN(Cc2ccc3c(c2)OCO3)CC1	i	i	58.4	i	i	i
O=C(c1ccccn1)N1CCCC(N2CCN(c3cccc(C(F)(F)F)c3)CC2)C1 (centres undefined)	nt	nt	nt	i	i	i
O=C(Nc1cccc(S(=O)(=O)N2CCOCC2)c1)c1c2c(nc3ccccc13)CCC2	73.8	i	i	i	i	i
Cc1cc(C)nc(N(C#N)S(=O)(=O)c2ccccc2Cl)n1	i	i	89.2	i	i	i
Cc1ccc(C)n1-c1sccc1C(=O)O	95	i	93	nt	nt	nt
COCCN(CC(=O)Nc1ccccc1C(F)(F)F)C(=O)/C=C/c1ccc2ccccc2n1	nt	nt	nt	i	i	i
O=c1nc2s/c(=C\c3ccc(-c4ccccc4[N+](=O)[O-])o3)c(=O)n2nc1-c1ccccc1	96.3	i	i	nt	nt	nt
OC(COCc1ccccc1)CN1CCN(Cc2ccc3c(c2)OCO3)CC1 (centres undefined)	55.1	i	i	i	i	i
Cc1ccc2[nH]cc(S(=O)(=O)c3ccc(F)cc3)c(=O)c2c1	nt	nt	nt	i	i	i
O=C(COc1cccc2c1CCN(Cc1ccc(Br)cc1)C2=O)NCc1ccco1	i	i	95	i	i	i
CC(C)c1ccc(C(O)P(=O)(OC2CCCCC2)OC2CCCCC2)cc1 (centres undefined)	i	nt	i	35.2	i	i
O=C(CSc1nnc(Nc2ccccc2)s1)NCc1ccco1	i	i	i	i	i	i
COc1ccc(C(CNC(=O)CCNS(=O)(=O)c2ccc(C)cc2)N2CCOCC2)cc1 (centres undefined)	nt	nt	nt	i	i	i
O=C(O)CCc1cc(I)c(Oc2ccc(O)c(I)c2)c(I)c1	69	nt	i	nt	nt	nt
CCOC(=O)C(=CNNc1cccc(Cl)c1)C(=O)OCC	52.2	nt	i	i	i	i
CC1Cc2nc(SCC(=O)NCC3CCCO3)n(-c3ccc(F)cc3)c(=O)c2S1 (centres undefined)	nt	nt	nt	64	i	i
C#Cc1ccc([C@@H]2C=C(C(=O)N3CCN(Cc4ccc5c(c4)OCO5)CC3)O[C@H](OCCCCO)C2)cc1	i	i	83.8	i	i	i
CC(=O)Nc1ccc(NC(=O)C(C)Sc2n[nH]c(-c3ccc(C)cc3)n2)cc1 (centres undefined)	nt	nt	nt	i	i	i
CCN(CC)C(=O)C1CCCN(c2ccc([N+](=O)[O-])cc2/C=N/NC(=O)c2cccc([N+](=O)[O-])c2)C1 (centres undefined)	i	i	63	i	i	i
CCOc1ccc(C(=O)NC(=S)Nc2ccccc2N2CCC(C)CC2)cc1[N+](=O)[O-]	i	i	i	i	i	i
COc1ccc(OC)c(C2C3CN(C(C)C)CC=C3C(C#N)=C(N)C2(C#N)C#N)c1 (centres undefined)	i	i	i	87	96	52
COc1ccc(CCNC(=O)c2ccc(Cl)c(S(=O)(=O)N3CCCC3)c2)cc1	nt	nt	nt	i	i	i
COc1ccccc1NC(=O)CSc1ccc(-c2ccc(-n3cccn3)cc2)nn1	nt	nt	nt	i	i	i
SMILES	Mcl1 Noxa PPI	Mcl-1 Bim block	Mcl1-Bid inh	Bcl-xL primary	MCL1 BIM primary	GLD-1 TGE inh
CSCCC(NC(=O)c1ccccc1)C(=O)N1CCN(C(c2ccccc2)c2ccccc2)CC1 (centres undefined)	nt	nt	nt	i	i	i
CC(=O)c1ccc(NC(=O)COC(=O)CCC2CCCC2)cc1	nt	nt	nt	nt	nt	i
COc1ccc2nc(-c3ccccc3)cc(OC)c2c1	i	i	i	i	i	i
O=C(CN1C(=O)c2ccc([N+](=O)[O-])cc2C1=O)NCc1ccc(C(=O)O)cc1	nt	nt	nt	i	i	i
Cc1ccc(S(=O)(=O)C(C#N)c2nc3ccccc3nc2N2CCN(C)CC2)cc1 (centres undefined)	i	i	i	i	i	i
CC1=CC(C)(C)Nc2ccc(OC(=O)CN3C(=O)c4cccc5cccc(c45)C3=O)cc21	i	i	i	36.0	i	i
O=C(c1cnn2c(C(F)(F)F)cc(-c3cccs3)nc12)N1CCN(C(c2ccccc2)c2ccccc2)CC1	i	i	i	85.1	i	i
O=C(COC(=O)c1ccco1)Nc1nc2c(F)c(F)c(F)cc2s1	nt	nt	nt	i	i	i
O=C(/C=C/c1cccc(Cl)c1)NCc1ccccc1	i	i	i	i	i	i
CCN1CCc2nc3sc(C(=O)N4CCc5ccccc5C4)c(N)c3cc2C1	nt	nt	nt	i	i	i
COc1ccc(NC(=O)COC(=O)Cn2nnc3ccccc32)cc1	i	i	i	i	i	i
COc1cc2c(C)nc3c(c(C)nn3-c3ccccc3)c2cc1OC	i	i	i	i	i	i
CC(=O)c1ccc2noc(-c3ccc(Cl)cc3)c2c1	i	i	i	i	i	i
N=C1S/C(=C\c2ccc(-c3cccc(Cl)c3)o2)C(=O)N1c1nccs1	87.6	i	90.6	i	i	i
Cc1cc(C)c(C)c(OCCCN(C)C)c1	i	i	53	i	i	i
CCOc1cc(C2CC(=O)NC(SCC)=C2C#N)ccc1O (centres undefined)	i	i	i	i	i	i
C=CCN1C(=O)/C(=C2/Sc3ccccc3N2CCCS(=O)(=O)O)SC1=S	71.0	i	i	i	i	i
Cc1nc2cc(NC(=O)N3CCN(c4ccccn4)CC3)ccc2o1	i	i	i	i	i	i
COc1ccc2cc3c(N)c(C(=O)NCc4ccco4)sc3nc2c1	63.4	i	i	i	i	i
CC(C)C(=O)OCC(=O)NCc1ccccc1Cl	i	i	i	i	i	i
Cc1ccc(C)c(N2N=C(C(=O)N(CC(C)C)c3c(N)n(Cc4ccccc4)c(=O)[nH]c3=O)CCC2=O)c1	nt	nt	nt	i	i	61
CCN1CCc2c(OCc3ccc(C(=O)OC)o3)cccc2C1=O	i	i	92	i	i	i
CCCCn1c(-c2ccc(Cl)cc2)nc2c(=O)n(C)c(=O)[nH]c21	76	i	i	nt	nt	nt
CC1CCCN(C(=O)CCc2nnc(-c3ccc4c(c3)OCO4)o2)C1 (centres undefined)	nt	nt	nt	i	i	i
COc1ccc(-c2csc(NC(=S)NC(=O)c3cccs3)n2)cc1OC	82	i	i	nt	nt	nt
CCOc1ccc(-n2c(SCC(=O)Nc3ccc(CC)cc3)nc3n[nH]c(C)c3c2=N)cc1	59	i	59	i	i	i
Cc1c(NC(=O)COC(=O)c2cc(-c3ccc(-c4ccccc4)cc3)nc3ccccc23)c(=O)n(-c2ccccc2)n1C	i	i	81.7	i	i	i
Nc1c(C(=O)NCC2CCCO2)sc2nc3c(c(-c4ccco4)c12)CC/C3=C\c1ccco1 (centres undefined)	98	44	80	nt	nt	nt
CCOC(=O)C1=C(Cc2ccc(C)cc2)C(=O)c2ccccc2C1=O	67	i	i	i	i	43
